High-throughput results from PubChem.
HIV RNase H inh-1: blocks HIV-1 RNase H cleavage of RNA/DNA duplex | P04585 | RT-RNase H RNA/DNA duplex cleavage, fluorescence | inhibition, % at 10 µM | 1.9% of 65,000 active; in the data active means inhibition above about 50%
HIV RNase H inh-2: confirmation of HIV-1 reverse transcriptase RNase H inhibitors; shares compounds with HIV RNase H inh-1; Recombinant RT RNase H, fluorescent RNA/DNA duplex cleavage; inhibition, % at 10 µM; 39% of 1,000 active; AID 651; in the data active means inhibition above about 48%; inconclusive means no clear call, values can overlap the other calls
Of the large screens only hits and unclear results are named; the others gave an inactive call (follow-up assays come after a bar, where shown). This excerpt belongs to a sample that is enriched for hits.

CCOC(=O)c1sc(NC(=O)CSc2nnc(Cc3ccccc3)o2)c(C#N)c1C	HIV RNase H inh-1 90 | HIV RNase H inh-2 54
CCOc1ccc(-n2c(C)nc3cc(C(=O)NCc4ccco4)ccc32)cc1	none
CN1CCN(C(=O)c2sc(=S)n(-c3ccccc3)c2N)CC1	HIV RNase H inh-1 95 | HIV RNase H inh-2 59
CC1(c2ccc(Cl)cc2)NC(=O)N(CC(=O)NC(=O)NCc2ccco2)C1=O (stereo not given)	none
COC(=O)C1=C(C)N2C(=O)CSC2=NC1c1ccc2c(c1)OCO2 (stereo not given)	none
C=CCOc1ccc2ccccc2c1CNc1ncn[nH]1	none
CN(C)c1ccc(C(=O)Nc2nnc(-c3ccc(Cl)cc3)o2)cc1	HIV RNase H inh-1 57 | HIV RNase H inh-2 inactive
CC(C(=O)N(C1CC1)C1(C(=O)Nc2ccccc2)CCCC1)N1C(=O)c2ccccc2C1=O (stereo not given)	none
CN1CCN(c2ccccc2NC(=O)c2cccc(OCc3ccccc3)c2)CC1	none
O=C(O)CCC(=O)N1CCc2cc(S(=O)(=O)N3CC=C(c4ccccc4)CC3)ccc21	none
COc1ccc(OC)c(-n2nnnc2SCC(=O)NCCc2ccccc2)c1	none
S=C(c1ccc(-c2ccc(Cl)c(Cl)c2)o1)N1CCOCC1	HIV RNase H inh-1 66 | HIV RNase H inh-2 inactive
CCOc1ccc(S(=O)(=O)N(C)CCO)cc1-c1nc2c(C(C)(C)C)nn(C)c2c(=O)[nH]1	none
CCOC(=O)CSc1nc2cc(C(=O)NCc3ccco3)ccc2c(=O)n1C1CCCCC1	HIV RNase H inh-1 73.0 | HIV RNase H inh-2 57.5
O=C(COc1ccc(Cl)cc1)Nc1ccc2oc(-c3ccncc3)nc2c1	none
COc1ccc(Cc2nc(-c3ccc(-n4cccc4)cc3)no2)cc1OC	none
O=C1CCCc2c1[nH]c1ccccc21	none
Cc1csc(SCC(=O)c2cc(C)n(Cc3cccs3)c2C)n1	none
CCc1cccc(OCC(=O)Nc2ccc(S(=O)(=O)Nc3onc(C)c3C)cc2)c1	none
Cc1cc(NC(=O)CSc2ccccc2)no1	none
Cc1cc(C)c2c(CC(=O)N(CCC#N)Cc3cccnc3)coc2c1	none
N#Cc1c(N)[nH]c(=S)c(C#N)c1-c1ccccc1	HIV RNase H inh-1 82 | HIV RNase H inh-2 inactive
Cc1c(NC(=O)CSc2nc3ccccc3n2C)c(=O)n(-c2ccccc2)n1C	none
O=C(Nc1ccc2nc(-c3cccs3)c(-c3cccs3)nc2c1)N1CCOCC1	none
CCOC(=O)C(C)Oc1ccc(C2NC(=O)NC(C)=C2C(=O)Nc2ccccc2C)cc1 (stereo not given)	none
O=C(CCOc1ccccc1)Nc1ccc(S(=O)(=O)N2CCCC2)cc1	none
CN(C)S(=O)(=O)c1cccc(-c2nnc(SCc3ccc4c(c3)OCCO4)o2)c1	none
CC(C)c1cc(NC(=O)CSc2nnc(-c3ccccc3F)n2C)on1	none
Cc1nn2c(-c3cccc(NC(=O)CN4CCOCC4)c3)nnc2c2ccccc12	none
Nc1ccc(N2CCCCC2)cc1N1CCCCC1	none
COC(=O)C1=CNC=C(C(=O)OC)C1c1ccc(C(=O)OC)cc1	none
Cc1ccc(S(=O)(=O)N2CCCN(S(=O)(=O)C3CCS(=O)(=O)C3)CC2)cc1 (stereo not given)	none
CCc1cccc(C)c1NC(=O)C1=C(C(=O)O)CCCC1	none
COc1cc(/C=C/C(=O)CC(=O)/C=C/c2ccc(O)c(OC)c2)ccc1O	HIV RNase H inh-1 82.8 | HIV RNase H inh-2 56.9
C=C(C)C1CCC(C)=C1COC(=O)Nc1ccccc1 (stereo not given)	none
CCc1nnc(NC(=O)CCC(=O)N2CCN(CCOc3ccc(C)cc3)CC2)s1	none
O=C(NC1(C(F)(F)F)NC(=O)N(C2CCCC2)C1=O)C1CC1 (stereo not given)	none
CCOC(=O)c1c2c(c(=S)n(-c3ccccc3)c1N)CCC2	none
COC(=O)C1=C(C)N(c2cccc(Cl)c2)C(=O)C1	none
O=C1C=Cc2ccccc2C1=O	HIV RNase H inh-1 95 | HIV RNase H inh-2 67
Cc1ccccc1Cc1c(C)nc2c(C(=O)NCc3ccco3)cnn2c1C	none
COC(=O)c1ccc(CSc2ccc3nnc(-c4cccc(F)c4)n3n2)o1	none
Cc1cc2c(c(Sc3ccccc3)n1)C(=O)OC2	none
CC(C)c1nc2sc3c(NCc4ccco4)ncnc3c2c2c1COC(C)(C)C2	none
COc1ccc(OCC(=O)Nc2ccc(C)cc2)cc1	none
O=C(COc1ccc(Br)cc1)Nc1ccc(-c2nnc(-c3ccco3)o2)cc1	HIV RNase H inh-1 67 | HIV RNase H inh-2 72
CCOC(=O)c1ccc(N2C(=O)C3C(C2=O)C(C(=O)c2ccc(Cl)cc2)N2CCCC32)cc1 (stereo not given)	none
N#Cc1c(N)n[nH]c1-c1cc2c([nH]1)CCCC2	none
COc1ccc(N2C(=O)C3CCCN3C2c2ccccc2)cc1 (stereo not given)	none
CCOc1cc(C)c(Cl)cc1S(=O)(=O)NCC1CCCO1 (stereo not given)	none
O=C(CCCNS(=O)(=O)c1cccc2nsnc12)NC1CCCCC1	none
Cc1cccc(NC(=O)C(NS(=O)(=O)c2ccc3c(c2)CCC(=O)N3)c2ccccc2)n1 (stereo not given)	none
CCCOc1ccc(C(=O)Nn2c(C)nc3ccccc3c2=O)cc1	HIV RNase H inh-1 72 | HIV RNase H inh-2 inactive
Cc1ccc(-c2nc(NC(=O)CSc3nnc4scc(-c5ccccc5)n34)ns2)cc1	none
CCOC(=O)c1cc(C)n(-n2cnnc2)c1C	none
O=C(CN(Cc1ccco1)C(=O)c1cc(=O)[nH]c2ccccc12)Nc1ccccc1Br	none
COc1ccccc1/C=c1\sc2nc(-c3ccncc3)nn2c1=O	none
CN1/C(=C\C(=O)c2cccs2)Sc2ccccc21	none
O=C1C(Cl)=C(N2CCOCC2)C(=O)N1c1ccccc1Cl	HIV RNase H inh-1 70.5 | HIV RNase H inh-2 inactive
O=C(CSc1ccc2nnc(-c3cccc(F)c3)n2n1)NCC1CCCO1 (stereo not given)	HIV RNase H inh-1 73.3 | HIV RNase H inh-2 inactive
Cc1ccc(C)n1-c1ccc(C(=O)N2CCOCC2)cc1	none
S=C(N=Nc1ccccc1)NNc1ccccc1	HIV RNase H inh-1 69.0 | HIV RNase H inh-2 inactive
CN1CCN(C2=C(Cl)C(=O)N(c3ccc(Cl)c(Cl)c3)C2=O)CC1	HIV RNase H inh-1 96.3 | HIV RNase H inh-2 73.5
CC(=O)Nc1c(C(=O)c2ccc(F)cc2)oc2ccccc12	none
COC(=O)N1CC(=O)N(OC)C1c1ccc(Cl)cc1Cl (stereo not given)	none
COc1ccc(OC)c(C2CC(=O)N3CN(c4cccc(Cl)c4C)CSC3=C2C#N)c1 (stereo not given)	none
CCSc1nc2cc(C(=O)OC)ccc2c(=O)n1CC	none
NC(=O)CN1C(=O)C2C3C=CC(C3)C2C1=O (stereo not given)	none
CCOc1ccccc1N(C(=O)c1ccco1)C(C(=O)NC1CCCC1)c1cccnc1 (stereo not given)	none
O=C(NCc1ccco1)c1cc2nc(-c3ccc4c(c3)OCO4)cc(C(F)(F)F)n2n1	none
Cc1ccc(S(=O)(=O)N(C)CC(=O)N2CCCc3ccccc32)cc1	none
Fc1ccc(-n2[nH]nnc2=S)cc1N1CCCC1	HIV RNase H inh-1 63.4 | HIV RNase H inh-2 inactive
CCOc1ccccc1-c1nn2c(Cc3ccccc3)nnc2s1	none
O=C(OCc1cc(Cl)ccc1OC(F)F)c1cc(S(=O)(=O)O)ccc1O	none
O=C(O)c1cnc2ccccc2n1	HIV RNase H inh-1 82.3 | HIV RNase H inh-2 inactive
Cc1cnn(C(=S)NCC2CCCO2)c1 (stereo not given)	none
Cc1cccc(NC(=O)c2cc(S(=O)(=O)NCc3ccco3)ccc2F)c1C	none
Cc1nnc(SCC(=O)Nc2ccc(N3CCOCC3)cc2)o1	none
COc1cccc(-n2nnnc2SCC(=O)NCc2ccco2)c1	none
